Source: PubChem BioAssay (National Center for Advancing Translational Sciences (NCATS))
Most compounds without a hit are left out; they make up all but 2.9% or so of the library.
GLP1R ag: qHTS of GLP-1 Receptor Agonists | HEK293 GLP-1R CRE-luciferase, luminescence, 4-6 h; cells express a hypersensitive GLP-1R form | Potency, µM (highest dose often 45.6 µM), inactives show at the highest dose activation, most hits filed as activators | 380,000 tested, 0.007% active | AID 624172, 2012; further: potency means the concentration at half of the fitted maximal effect; % of control where 0% means no effect
ClpP mod: qHTS Assay for Activators of ClpP; purified B. subtilis ClpP, FRET peptide cleavage, 20 min; ATP-dependent Clp protease proteolytic subunit (Bacillus subtilis (strain 168)), P80244; Potency, µM (doses to about 57.5 µM), without a hit: at the highest dose activity change, negative = active; 340,000 tested, 1.9% active; AID 651965, 2013; active means well fitted falling curve with a large enough effect; inconclusive means small, poorly fitted or top-dose-only effect; inactive means no such curve, though single readings can be large or run the other way; further: potency means the concentration at half of the fitted maximal effect; the source files actives as falling curves though it sought activators and does not explain the sign; nearly all actives have a fitted effect of over 65% in size
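Buffer: 100 mM Tris/HCl pH8, 100 mM KCl, 0.05% low protease BSA, 2.5% glycerol, 0.01% Tween-20. ClpP 10 microg/mL final; 20 min RT; delta FRET normalized to ADEP and DMSO controls.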
GLP-1R inv ag: qHTS of GLP-1 Receptor Inverse Agonists (Inhibition Mode); AID 624417, 2012; Potency, µM (series often up to 38.3 µM), inactives show at the highest dose activity change, negative = inhibition, usual class: inhibitors; 410,000 tested, 1.6% active; HEK293 GLP-1R CRE-luciferase, luminescence, 24 h; GLP-1R form is constitutively active; Glucagon-like peptide 1 receptor (Homo sapiens), P43220; further: potency means the concentration at half of the fitted maximal effect; on the % scale 0 is the no-effect control and ±100 the full control effect; nearly all actives have a fitted effect of over 55% in size
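Stable HEK293 clone (constitutively active GLP-1R + cAMP-response luciferase); 200 cells/uL plated, 12 h pre-culture, compound 24 hr, 37 deg C/5% CO2; detection reagent 12 min RT; luminescence.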
p53 reactivation: qHTS assay for re-activators of p53 using a Luc reporter | H1299 p53-A138V BP100-luciferase reporter, luminescence, 24 h | Potency, µM (highest dose often 92.2 µM), inactives show at the highest dose activity change, positive = activation, usual class: activators | 320,000 tested, 0.063% active; further: potency means the concentration at half of the fitted maximal effect; % of control where 0% means no effect; nearly all actives have a fitted effect of over 45% in size
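H1299 (p53-null), stable ts p53-A138V + BP100-Luc; 1000 cells/well, Opti-MEM/10% FBS; cpd 4 pt, 1:5; 24 h, 37 deg C, 5% CO2; detection reagent 10 min RT; luminescence.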
HEK293 tox: qHTS of GLP-1 Receptor Inverse Agonists: Cytotox Screen. 410,000 tested, 0.13% active. HEK293 cAMP-luciferase reporter cells, luminescence, 24 h. Potency, µM (titrated, usually from 38.3 µM), for the others: at the highest dose activity change, negative = inhibition, usual class: inhibitors;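 further: loss of luciferase light is scored as toxicity; potency means the concentration at half of the fitted maximal effect; on the % scale 0 is the no-effect control and ±100 the full control effect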
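Cells in DMEM/10% Nu serum/1% pen-strep, 1536-well format. Pre-incubated 12 h, dosed with 23 nL compound, incubated a further 24 h. Luciferase detection, 12 min at room temp, luminescence.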
LDHA block: qHTS assay for inhibitors of human lactate dehydrogenase; L-lactate dehydrogenase A chain (Homo sapiens), P00338; purified LDHA, NADH/diaphorase-resazurin fluorescence; stronger effect = lower value; activity change, % (values are at about 110 or 230 µM); 480,000 tested, 0.15% active; in the data active means activity change below about -30%; inconclusive means mostly about -25% to -30%;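 further: plate controls were DMSO wells for no effect and wells without enzyme for full effect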
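Remaining NADH was detected by diaphorase (0.133 mg/mL) converting 37 µM resazurin to fluorescent resorufin, read at 0 and 20 minutes. The preceding 5-minute room-temperature reaction used 2 nM LDHA, 0.2 mM sodium pyruvate and 0.06 mM NADH at pH 7.4.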
The depositor's hits bear a star; i = inactive; ? = inconclusive; / = no result given; [ ] = dose if it differs, or a comment. Unless noted, the call rests on the fitted dose curve; in most records, active means well fitted curve in the direction sought with a large enough effect; inconclusive means small, poorly fitted or top-dose-only effect, or another doubt; inactive means no such curve, though single readings can be large; an effect the other way counts as inactive or inconclusive.

SMILES | GLP1R ag | ClpP mod | GLP-1R inv ag | p53 reactivation | HEK293 tox | LDHA block
CC(C)CNC(=O)CSc1nc2scc(-c3ccccc3)c2c(=O)[nH]1 | -4% | 22µM* | -17% | -4% | 1% | 0
CCC(C(=O)Nc1ccc(C(=O)OC)cc1)n1nc(-c2ccc(C)cc2)c2c(c1=O)CCCC2 (centres undefined) | / | -7% | 2.5µM* | / | 2% | 3
NC(=O)C[n+]1ccc(/C=N/O)cc1 | -7% | 1% | 18% | 2% | 2% | 1
CC1=NN(C(=O)COc2ccccc2C)C(O)(c2ccc(Cl)cc2)C1 (centres undefined) | -5% | 1% | 10µM* | -15% | ? | 2
O=C(c1nc(-c2ccccc2)n(-c2ccccc2)n1)N1CCCCCC1 | 7% | 0% | -9% | -4% | -4% | -6
CCOC(=O)N1CCN(C(=O)C2CCN(Cc3ccc(O)c(OCC)c3)CC2)CC1 | 10% | / | 11% | -4% | -22% | -9
CS(=O)(=O)Nc1ccccc1C(=O)NC1CC2CCC1C2 (centres undefined) | -1% | 35µM* | 63% | -8% | 23% | -6
O=c1[nH]c(CN2CCN(C/C=C/c3ccccc3)CC2)nc2cc(Cl)ccc12 | -6% | 0% | 0% | 2% | -4% | -2
O=C(Oc1ccc(C(=S)N2CCOCC2)cc1)c1ccc([N+](=O)[O-])cc1 | 0% | 5% | -2% | ? | -7% | -6
Nc1c(C(=O)OCC2CCCO2)c2nc3ccccc3nc2n1C1CCCC1 (centres undefined) | 0% | 25µM* | ? | 7% | 92% | 0
Oc1ccc(Cl)c2cccnc12 | -2% | -3% | 10µM* | / | 7% | 14
Cn1c2nc(=O)[nH]c(=O)c-2cc2ccccc21 | 1% | 18µM* | 0% | / | i | -6
COc1ccc(C(=O)N/N=C(\C)Cn2nc([N+](=O)[O-])cc2C)cc1 | -11% | 11µM* | -1% | 5% | 8% | 0
CCCc1cc(=O)n2[nH]c(-c3ccc(Cl)cc3)cc2n1 | 0% | -5% | 3% | / | -9% | -7
COc1ccccc1-c1cc2ccccc2[nH]1 | 2% | 40µM* | -28% | ? | -3% | -5
CC(C)Cc1c(O)nc(SCC(=O)Nc2ccc3c(c2)CCC3)[nH]c1=O | -2% | 0% | -6% | -4% | -18% | -5
C(/C=C/c1ccccc1)=N/N1CCN(c2ccccc2)CC1 | -25% | -2% | 0% | 8% | 9% | -12
Nc1ccc(NC(=O)NC2CCCCC2)cc1 | 2% | / | 19% | 0% | -2% | 3
COc1cc(NC(=O)CCC(=O)Nc2ccc3nc(N4CCOCC4)cc(C)c3c2)cc(OC)c1OC | 26% | 25µM* | 31% | 13% | 4% | 1
O=C(NCCn1cc(SCc2ccc(C(F)(F)F)cc2)c2ccccc21)c1cccs1 | -5% | 0% | 11µM* | / | -8% | 3
CCOc1ccc(N2CC(C(=O)Nc3nnc(SCCOC)s3)CC2=O)cc1 (centres undefined) | 13% | / | 5% | -6% | -11% | -2
COc1ccc(S(=O)(=O)Nc2nc3ccccc3nc2Nc2ccc(C)c(Cl)c2)cc1 | / | / | / | / | / | 10
COc1nc(C)cc(C)c1S(=O)(=O)c1ccccc1C | 0% | / | ? | -6% | 0% | -1
COc1cccc(CN(C)C(=O)C(Cc2ccccc2)NC(=O)c2ccccc2)c1OC (centres undefined) | 7% | / | 8.9µM* | -5% | -17% | -4
CC1(C)CC(=O)C2=C(C1)OC1=C(C(=O)CC(C)(C)C1)C2c1cccc([N+](=O)[O-])c1 | 7% | 2% | -4% | / | 5% | -2
SMILES | GLP1R ag | ClpP mod | GLP-1R inv ag | p53 reactivation | HEK293 tox | LDHA block
Cc1cc(OCC(=O)NCC(c2cccs2)N2CCOCC2)ccc1C(C)C (centres undefined) | 19% | / | ? | -5% | -7% | 0
O=C(CCCN1C(=O)/C(=C\c2ccccc2)SC1=S)Nc1ccc(O)cc1 | -3% | / | ? | 2% | 10µM* | 5
c1ccc(-n2cnc3cc(NCc4cccs4)ccc32)cc1 | 6% | ? | ? | ? | -22% | 4
CC(C)NC(=S)NN(c1ccccc1)c1ccccc1 | -3% | -3% | 11µM* | 8% | -19% | -3
CCOC(=O)C1CCN(c2ncnc3c2oc2ccccc23)CC1 | 19% | -2% | 28% | ? | 4% | -5
COc1ccccc1CNC(=O)CN1NS(=O)(=O)c2ccccc2C1=O | 12% | / | 7% | 1% | 2% | -4
Cc1ccc(Cl)cc1NS(=O)(=O)c1cc2[nH]c(=O)c(=O)[nH]c2cc1C | -1% | -29% | 7% | 8% | 1% | -4
CC(C)=C[C@H]1C[C@H](C)[C@H]2CC[C@H](C)c3c(O[C@@H]4OC[C@@H](O)[C@H](O)C4O)c(O)c(C)c1c32 (some centres undefined) | 1% | -5% | 10µM* | 13% | -25% | 2
Cc1ccc(C(=O)NCC(c2ccco2)N2CCc3ccccc3C2)cc1C (centres undefined) | -3% | 0% | 11µM* | -3% | -4% | -5
O=C(NCc1nnc(SCc2ccc(F)cc2)n1-c1ccc(F)cc1)C12CC3CC(CC(C3)C1)C2 | 2% | 1% | 7.1µM* | 17% | ? | -1
C/C(=N\NC(=O)c1cc(-c2cccs2)nc2ccccc12)c1ccccn1 | 7% | 4% | 2.8µM* | -3% | ? | -4
CCN1CCN(c2cc(-c3ccccc3)nc3cc(-c4cccc(F)c4)nn23)CC1 | -51% | 25µM* | 2.5µM* | -6% | ? | 0
O=C1NC(c2ccccc2)N=C2Oc3ccccc3C=C12 (centres undefined) | 3% | 11µM* | 14% | / | 38% | 5
COc1ccc(-c2cc(C)no2)cc1S(=O)(=O)N1CCN(c2cccc(C)c2)C(C)C1 (centres undefined) | -4% | ? | ? | 1% | 4% | 1
Cc1ccc(NC(=O)C(c2ccc(Cl)cc2Cl)N2CCCC2)cc1 (centres undefined) | -12% | 1% | 10µM* | 7% | -7% | 2
